Pf growth 96h = inhibits malaria parasite growth, 96 h. 6.9% of 320,000 active. Potency, µM (top dose mostly 28.7 µM), for the others: at the top dose activity change, negative = inhibition, actives largely listed as inhibitors. AID 504834. P. falciparum luciferase reporter growth, 96 h; also: potency is read from the fitted curve at half-maximal effect
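Cell-based qHTS: luciferase-tagged P. falciparum in erythrocytes (2% hematocrit, 0.05% parasitemia final) incubated with compounds for 96 hours, 37 C, 5% CO2; luciferase detection reagent then added and luminescence measured.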
HCV inhibitor = HCV inhibition | Huh7.5.1 HCVcc-Cre infection, luciferase reporter, 44 h | Potency, µM (doses to about 41.8 µM), without a hit: at the top dose activity change, negative = inhibition, hits mostly inhibitors | 3.4% of 340,000 active; also: potency is read from the fitted curve at half-maximal effect
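Luciferase read-out (15 sec integration) after a 15 min room-temperature substrate step quantifies HCVcc-Cre infection. Cells, 1,000 per well, had compound added 4 h post-plating, then virus at ~0.5 moi, and were cultured 44 h.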
Pf growth 48h = P. falciparum growth inhibition at 48 hours (one generation); Potency, µM (highest dose often 28.7 µM), inactives show at the top dose activity change, negative = inhibition, most hits filed as inhibitors; P. falciparum luciferase growth in erythrocytes, 48 h; 5.9% of 310,000 active; also: potency is read from the fitted curve at half-maximal effect
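First compound was added to culture medium, then infected red cells at 0.1% parasitemia and 2% hematocrit (final). After incubation at 37 C under 5% CO2, luciferase detection reagent was dispensed and light output recorded.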
Lassa entry inh = inhibitors of Lassa virus binding or cell entry; Potency, µM (titrated, usually from 37.9 µM), inactives show at the top dose activity change, negative = inhibition, usual class: inhibitors; AID 540256; 1.2% of 300,000 active; Lassa virus pseudotype entry inhibition, cell reporter; calls by dose curve; tested in HEK293 cells; also: potency is read from the fitted curve at half-maximal effect; nearly all actives have a fitted effect of over 50% in size
HCMV inh = blocks human cytomegalovirus replication. HFF cells, HCMV-luciferase reporter, 72 h; hits give low values. activity change, negative = inhibition, % at 57.5 µM. 4.5% of 410,000 active; in the data active = activity change below about -60%; inconclusive = no clear call, values can overlap the other calls; inactive = above about -39%
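Compounds were evaluated in HFFs infected with an HCMV luciferase reporter virus (MOI 1 PFU/cell). Luciferase in lysates collected 72 h post infection served as the replication measure.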
MARV entry inh = inhibitors of Marburg virus binding or cell entry; Marburg virus pseudotyped entry inhibition, cell reporter; Potency, µM (doses to about 37.8 µM), without a hit: top-dose activity change, negative = inhibition, most hits filed as inhibitors; 1.8% of 300,000 active; calls by dose curve; tested in HEK293 cells; also: potency is read from the fitted curve at half-maximal effect
An asterisk follows results filed as active; ? = inconclusive; / = not tested or not shown; [ ] = dose if it differs, or a comment. Hits are enriched below; roughly 14% of the tested compounds scored in any of these assays. Unless noted, calls follow the shape of the dose curve; as a rule, active = well fitted inhibition curve with a large enough effect; inconclusive = small, poorly fitted or top-dose-only effect, or another doubt; inactive = no such curve, though single readings can be large or run the other way. % is scaled to controls: 0 for no effect and ±100 for the full control effect.

SMILES | Pf growth 96h | HCV inhibitor | Pf growth 48h | Lassa entry inh | HCMV inh | MARV entry inh
COc1cccc(/C=N/Nc2ccnc(=O)[nH]2)c1O | 0.233µM* | 2.24µM* | 0.294µM* | ? | -93.6* | ?
Cc1ccccc1Cn1c(=O)n(CCC(=O)NCc2ccc3c(c2)OCO3)c(=O)c2ccccc21 | 4.65µM* | 23.1% | / | -17.5% | ? | ?
COc1ccc(C(=O)N2CCCCC2c2cc(C(=O)NCc3cccnc3)no2)cc1 (stereo not drawn) | / | / | / | / | -28.7 | /
Cc1ccc(S(=O)(=O)NC(=NC2CCCCC2)c2ccc(F)cc2)cc1 | 12.0% | -2.8% | 0.4% | 12.5% | -33.5 | 3.4%[46.1 µM]
Cc1ccccc1Nc1c(C)c(C)nc2ncnn12 | ? | 11.2µM* | 25.3% | -26.7% | ? | ?
CCCCn1c(C)cc(C)c(S(=O)(=O)c2ccccc2C)c1=O | 14.7µM* | -6.7% | / | 5.2% | -31.2 | -19.6%
CCN(CC)C(=O)CC(c1cc(OC)c(OC)c(OC)c1)c1c(O)cc(OC)cc1OC (stereo not drawn) | ? | 5.5% | ? | / | -25.4 | /
COCc1c(C(=O)OCC(=O)c2c(N)n(CC(C)C)c(=O)n(C)c2=O)oc2ccccc12 | ? | ? | ? | -27.1% | -7.8 | -28.4%
COc1ccc2c(c1)c1c(c(=O)n(-c3cccc(C)c3)c(=O)n1CC(=O)NCc1ccc(C)cc1)n2C | / | / | / | 17.2%[46.1 µM] | -2.9 | /
COc1ccc(-c2csc(N(CCCN(C)C)C(=O)c3cc(OC)c(OC)c(OC)c3)n2)cc1 | ? | -5.7% | ? | / | -22.9 | /
CCn1cc(CN2CCC(C(=O)Nc3ccc(Oc4ccccc4F)cc3)CC2)cn1 | / | / | / | / | -26.1 | /
CC1=C(C(=O)Nc2ccccc2)C(c2ccc(C)cc2)N=C(Nc2nc3ccccc3o2)N1 (stereo not drawn) | ? | -25.9% | ? | ? | -66.7* | ?
CCOc1ccc(NC(=O)c2ccc3c(c2)N(Cc2ccc(F)cc2)C(=O)CS3=O)cc1 (stereo not drawn) | ? | -2.3% | 10.4µM* | / | -5.3 | -0.5%
Cc1ccc(-c2nc3c(Cl)cc(C(F)(F)F)cn3c2Cc2ccccc2C(F)(F)F)cc1 | / | / | / | / | 4.9 | /
O=C(Nc1ccc(N2CCOCC2)cc1N1CCOCC1)c1ccc(Cl)cc1 | ? | ? | 25.0% | -12.6% | -12.8 | -6.1%
CCOC(=O)c1[nH]c(C)c(C(=O)OCC(=O)NCc2ccc(Cl)cc2)c1C | -19.3% | 9.1% | -13.1% | / | 0.7 | /
CSc1ccccc1OCc1cc(C(=O)N2CCC(Oc3cccnc3)CC2)no1 | ? | / | 13.1µM* | / | ? | /
CCN(CC)S(=O)(=O)c1cc(NC(=S)NC(=O)C2CCCC2)ccc1C | / | 3.16µM* | / | / | -71.9* | /
Cc1ccc(C(=O)NCc2ccc(N3CCN(C(=O)OC(C)(C)C)CC3)cc2)cc1 | -14.1% | -2.7% | 15.5% | 4.9% | -33.8 | 1.5%
Cc1ccc(S(=O)(=O)c2c(N)n(/N=C/c3ccco3)c3nc4ccccc4nc23)cc1 | ? | ? | 6.57µM* | ? | -7.6 | ?
Cc1cccc(-c2nc(CCNC(=O)COc3ccccc3)cs2)c1 | / | / | / | 3.9%[46.1 µM] | 1.3 | /
CC(Oc1cc2oc(=O)c3c(c2cc1Cl)CCC3)C(=O)NCc1ccccn1 (stereo not drawn) | 6.8% | -10.8% | 24.6% | / | 0.0 | /
CC(C(=O)OCC(=O)Nc1ccc(S(N)(=O)=O)cc1)N1C(=O)c2ccccc2C1=O (stereo not drawn) | / | 1.4% | / | ? | 2.0 | 0.2%
CCOC(=O)C1CCCCN1Cc1cccc(C(F)(F)F)c1 (stereo not drawn) | -22.9% | 9.5% | / | -16.8% | 49.3 | 10.7%
Cc1cccc(-c2nc(C#N)c(N3CCCCCC3)o2)c1 | / | 25.1µM* | 11.1% | -1.5% | -7.9 | 13.9%
C=C1CCC[C@]2(C)C[C@H]3OC(=O)C(CN4CCCCC4CO)[C@H]3CC12 (stereo partly drawn) | ? | -16.9% | ? | -24.6% | -92.1* | 11.2µM*
CN1CCCN(C(=O)/C=C/c2ccc(Cl)cc2Cl)CC1 | -27.9% | ? | 29.7% | / | -61.8* | /

Compound activity from PubChem BioAssay.
